Results filed as inconclusive are left out. Activity calls are given as the source filed them. How the source made its calls: active means hit-call score of the fitted dose curve at least 0.9, where 1 is the maximum; inconclusive means response in the unintended direction; inactive means score below 0.9.

The nature of this assay: ATG_GAL4_TRANS: Attagene TRANS-FACTORIAL HepG2 Assay for GAL4 (Internal Marker) (AID 2282976). Particulars: HepG2 Attagene TRANS GAL4 internal marker reporter. As to the method: ATG_TRANS is a cell-based, multiplexed-readout assay that uses HepG2, a human liver cell line, with measurements taken at 24 hours after chemical dosing in a 24-well plate.ATG_GAL4_TRANS is one of 30 assay component(s) measured or calculated from the ATG_TRANS assay. It is designed to make measurements of mRNA induction, a form of inducible reporter, as detected with fluorescence intensity signals by Reverse transcription polymerase chain reaction (RT-PCR) and Capillary electrophoresis technology.Data from the assay component ATG_GAL4_TRANS was analyzed into 1 assay endpoint. This assay endpoint, ATG_GAL4_TRANS, was analyzed in the positive analysis fitting direction relative to DMSO as the negative control and baseline of activity. Using a type of inducible reporter, measures of mRNA for gain-of-signal activity can be used to understand the background control at the transcription factor-level as they relate to the gene . Furthermore, this assay endpoint can be referred to as a secondary readout, because this assay has produced multiple assay endpoints where this one serves a background control function. To generalize the intended target to other relatable targets, this assay endpoint is annotated to the background measurement intended target family, where the subfamily is baseline control.
Human liver HepG2 cells are transiently transfected with multiple reporter transcription units (MRTUs) in 6-well plates using FuGene 6 reagent (Roche; 3 ml FuGene/1 mg DNA). The MRTU constructs are regulated by a cis-regulating element (promoter). […] A major difference between the CIS and TRANS system is that in CIS activities of endogenous TFs are measured, whereas the TRANS assay evaluates changes in activities of exogenous, chimeric NR-Gal4 proteins. […] At the end of 24 hour incubation, total RNA was isolated using TriZol reagent (Invitrogen). The isolated RNA is then reverse-transcribed using oligo(dT) primer and Mo-MLV reverse transcriptase (Invitrogen) with DNAse I (Ambion) treatment for 30 min. The one-tenth of the produced cDNA was amplified by PCR using Taq DNA polymerase (Invitrogen) and two reporter sequence-specific primers. The PCR products were fluorescently labeled by primer extension with 6-arboxyfluorescein (6-FAM) 5'-labeled reporter sequence-specific primer (2 min at 95 C, 20 s at 68 C and 10 min at 72 C) and these products were digested with 5U of HpaI (New England Biolabs) for 2h at 37 C. The fragments were purified using Qiaquick PCR columns (Qiagen), analyzed on an ABI 3130xL genetic analyzer (Applied Biosystems) with peak positions identified by using a set of X-rhodamine (ROX)-labeled MapMarker1000 molecular weight standards (BioVentures). The raw capillary electrophoresis data was processed using Attagraph software (Attagene).
Regarding `Oc1cc2ccccc2c2ccccc12`, the compound was classed as inactive.

With `CN(C)C=O`, the compound was called inactive. Regarding `CN1CCN(c2ccccc2/C=C2\SCCN(c3ccc(Cl)c(Cl)c3)C2=O)CC1`, the compound was called inactive. Take `CC(=O)NC1(c2cccc(F)c2)CCN(CC[C@@]2(c3ccc(Cl)c(Cl)c3)CN(c3ccccc3)C(=O)CO2)CC1`: the call was inactive.

As for `COc1ccc([N+](=O)[O-])cc1N`, the outcome was inactive. Still for that read-out and setting: next, `OC1CCCCC1`: “inactive”; `CCCCCCC(=O)O`: “inactive”; `Oc1cccc(O)c1`: “inactive”.

As for `CCN(CC)CCNc1ccc(CNC=O)c2sc3ccc(OC)cc3c(=O)c12`, the AC50 is 3.36 µM (active).

For the compound `OC1CCC(C2CCCCC2)CC1` (stereo not given), the outcome was inactive. As for `CC(C)CCCCCCOC(=O)CCCCC(=O)OCCCCCCC(C)C`, the call was inactive. Turning to `CCC(=C(c1ccc(O)cc1)c1ccc(OCCN(C)C)cc1)c1ccccc1`, the compound was classed as inactive.

On to `COC(=O)CCCCC(=O)OC`, for which the outcome was inactive.

In the case of `CC[C@H](c1ccc(O)cc1)[C@@H](CC)c1ccc(O)cc1`, the compound was called inactive. On the same count and under the same terms, for `C=C(C)C(=O)OCCC(F)(F)C(F)(F)C(F)(F)C(F)(F)C(F)(F)C(F)(F)F` the value was “inactive”; for `C[C@@H]1C[C@H]2[C@@H]3CCC4=CC(=O)C=C[C@]4(C)[C@@]3(F)[C@@H](O)C[C@]2(C)[C@@]1(O)C(=O)COP(=O)(O)O`, “inactive”. Still for that read-out and setting: next, `CCCCCCCC(=O)O`: “inactive”; `CC(O)CO` (stereo not given): “inactive”. For `O=C1OC2(c3ccccc31)c1cc(Br)c(O)c(Br)c1Oc1c2cc(Br)c(O)c1Br`, the compound was classed as inactive.

On to `CCCCC[C@H](O)CC(=O)CCc1ccc(O)c(OC)c1`, for which the result was inactive. Consider `CCCOC(=O)c1ccc(O)cc1`, for which the compound was called inactive.

Consider `c1ccc2cc3c(ccc4ccccc43)cc2c1`, for which the compound was called inactive. Still for that read-out and setting: for `CC(O)C(=O)O` (stereo not given) the value was “inactive”.

Regarding `CCCCCCCCOC(=O)CCCCCCCCC(=O)OCCCCCCCC`, the compound was classed as inactive. Same read-out and setting: for `Cc1ccc(S(=O)(=O)O)c(C)c1` the value was “inactive”. As to `O=[N+]([O-])c1ccc(O)cc1`, the outcome was inactive.

Consider `OCCC(F)(F)C(F)(F)C(F)(F)C(F)(F)C(F)(F)C(F)(F)F`, for which the compound was classed as inactive. Same read-out and setting: next, `c1ccc2c(c1)Cc1ccccc1-2`: “inactive”; `CC(C)(C)c1cc(C(C)(C)C)c(O)c(C(C)(C)C)c1`: “inactive”; `CC(=O)CC(C)(C)O`: “inactive”.

With `N#C[C@@H]1CC(F)(F)CN1C(=O)CNC1CC2CCC(C1)N2c1ncccn1` (stereo not given in full), the result was inactive. On to `CCc1ccc(CCOc2ccc(CC3SC(=O)NC3=O)cc2)nc1` (stereo not given), for which the result was inactive. Same read-out and setting: for `Cc1oc(-c2ccccc2)nc1CCOc1ccc(C[C@H](Nc2ccccc2C(=O)c2ccccc2)C(=O)O)cc1` the value was “inactive”; for `O=C(O)Cc1cc(I)c(Oc2cc(I)c(O)c(I)c2)c(I)c1`, “inactive”. Same read-out and setting: next, `O=C(O)c1ccccc1C(c1ccc(O)cc1)c1ccc(O)cc1`: “inactive”; `CCCCCCCCCCCCCC[N+](C)(C)C`: “inactive”; `CCOC(=O)CC(O)(CC(=O)OCC)C(=O)OCC`: “inactive”. Same read-out and setting: next, `O=c1c(-c2ccc(O)cc2)coc2cc(O)ccc12`: “inactive”; `NCC(F)(F)C(F)(F)C(F)(F)C(F)(F)C(F)(F)C(F)(F)C(F)(F)F`: “inactive”; `CC(C)(C)c1cccc(C(C)(C)C)c1O`: “inactive”.

Broadly, the AC50 is the midpoint of the concentration-response curve, whichever way the signal moves.
